In all, about 65,000 compounds went through this assay and about 2,100 (3.2%) showed an effect of 50% or more. The median lay at about -52%. Many of the other results were omitted from the sample, so strong results are more common in it than they were.

The subject of the assay is Plasmodium falciparum. Put plainly: Screen against P. falciparum Asexual Blood Stage (ABS), at 5uM. The class given is functional, Dd2. Conditions: tested at 5 uM.
Consider `Cc1cccc(CN2CCC3(CC2)NC(=O)CC3c2ccccc2)n1` (stereo not drawn), for which the INHIBITION is -3.5%.
Take `Cc1nccn1CCC1CCCCN1Cc1ccncc1` (stereo not drawn): the INHIBITION was -88.5%.
As to `CN(Cc1cccs1)C(=O)CN1CCOC(Cn2cncn2)C1` (stereo not drawn), the INHIBITION is recorded as -56%.
With `c1ccc(Cc2nc(CNC3CCC4(CCNCC4)CC3)no2)cc1` the figure was 39.2%.
`CCS(=O)(=O)N1C[C@H](c2nc(C)no2)C[C@H]2OCC[C@H]21`: the INHIBITION is listed as -101%.
The result for `COc1cccc(Cn2ncnc2CCC(C)N2CCN(C)CC2)c1` (stereo not drawn) reads -99.9%; that for `Cc1ccc(-c2nc(CSCCC(=O)NC(N)=O)co2)c(C)c1`, -115%; that for `CCOC(=O)c1ccc(S(=O)(=O)NCc2cccnc2N(C)C)cc1`, 54.1%.
As for `Oc1cc(-c2ccsc2)nc(C2CCN(Cc3cccnc3)CC2)n1`, the INHIBITION is recorded as -96.9%.
With `NC(=O)[C@@H]1CCCN1C(=O)c1cn(C/C=C/c2ccccc2)nn1` the figure was -88.2%.
With `OC(CNc1nc(C2CCCC2)nc2c1CCNCC2)C(F)(F)F` (stereo not drawn) the figure was 64.6%; with `Nc1cc(-c2cc(O)cc(C(=O)O)c2)c2cc[nH]c2n1`, -9.72%.
With `CCN(CC)c1ccc(NS(=O)(=O)c2cnn(C)c2)cn1` the figure was -98.6%.
In the case of `Cc1nn(CCO)c(C)c1CNC1CCCCc2ccccc21` (stereo not drawn), the INHIBITION is on record as -4.05%.
The result for `CN1CC(c2ccccc2)CC2(CCN(C(=O)c3ccccc3)CC2)C1` (stereo not drawn) reads 18.1%; that for `COCc1nc(C(=O)N2CCCC2Cn2cc(C)cn2)cs1` (stereo not drawn), -179%.
The result for `CO[C@H]1CCN(C(=O)Cc2ccccn2)[C@H]1Cc1ccncc1` reads -128%; that for `CN(C)C[C@@H]1CCC[C@@H]2CN(c3nccc(C(F)(F)F)n3)C[C@@H]21`, 64.8%; that for `COc1ccc(C[C@H]2CN(c3nnc(C)s3)CC[C@@H]2OC)cc1`, -16%.
The result for `Nc1ccc(-c2cc(O)cc(CCC3CCCCN3)c2)cn1` (stereo not drawn) reads -92.8%.
Turning to `C[C@]1(O)CN(CCO)CC[C@@H]1Oc1cccc(F)c1`, the INHIBITION worked out at 65.2%.
Regarding `CC(=O)c1cccc(OCC(=O)NS(=O)(=O)c2ccc(Br)s2)c1`, the INHIBITION was determined as -85.3%.
With `CCCN1C[C@@H]2CC[C@H]1CN(Cc1cccc(-n3cccn3)c1)C2` the figure was 46.5%.
For `COCC(=O)N1CCC(c2nc3ccc(-c4ccncc4)cn3n2)CC1`, the INHIBITION was -48.7%.
`CC(=O)N(Cc1ncc(C(C)C)o1)C1CCN(CCC#N)C1` (stereo not drawn): the INHIBITION came out at 57%.
With `COc1ccc(C[C@H]2CN(C(=O)C3CC3)CC[C@H]2OC)cc1` the figure was 35.6%.
For `CCn1ccnc1CN1CCN(C(C)C(=O)NC2CCCC2)CC1` (stereo not drawn), the INHIBITION is recorded as 51%.
`CN1CCO[C@H]2CN(S(=O)(=O)c3ccc(C#N)cc3)C[C@H]21`: the INHIBITION was -81.8%.
With `CN(C)[C@H]1CCN(c2ccnc(C(=O)NCc3ccco3)c2)C1` the figure was -95.2%; with `COc1cc(NCc2ncc[nH]2)ccc1Br`, -173%.
The result for `Cc1csc(N2CCCN(C(=O)C3(C#N)CCCC3)CC2)n1` reads 63%.
As for `CCNC(=O)[C@@H]1C[C@H](N)CN1c1cc(CC)nc(N(C)C)n1`, the INHIBITION is -67.6%.
Consider `CN(C(=O)CN1CCCC1Cc1ccccc1)c1ccccc1` (stereo not drawn), for which the INHIBITION is 22.7%.
The result for `CC(=O)Nc1ccc(-c2cn(CCn3c(C)cc(C)nc3=O)nn2)cc1` reads -49.9%; that for `CCC(=O)N1CCCCC1c1nc(O)c2c(n1)CN(C(C)=O)CC2` (stereo not drawn), -29.8%.
As for `Cc1nnc(NCc2cccnc2OCC(F)(F)F)c(C#N)c1C`, the INHIBITION is reported as -46.2%.
With `Cc1nc(CNC(=O)Nc2ccc3c(c2)CCCC(=O)N3)sc1C` the figure was -39.6%.
The result for `O=C(COCC1CC1)NCC(c1ccccc1)N1CCc2sccc2C1` (stereo not drawn) reads -122%; that for `O=C(Cc1ccc2c(c1)CCO2)N1CCCC1c1noc(C2CC2)n1` (stereo not drawn), -67.5%; that for `CC(C1CCN(Cc2cccc(OC(F)F)c2)CC1)N1CCOCC1` (stereo not drawn), 68.3%.
The result for `COc1c(CNC2CCCOc3ccccc32)c(C(C)C)nn1C` (stereo not drawn) reads 52.2%; that for `Cn1c2ccccc2c2ncn(CCN3CCOCC3)c(=O)c21`, -57.9%.
For `Cc1ccc2nc(C3CCCN3Cc3cccc(CCN)c3)[nH]c2c1` (stereo not drawn), the INHIBITION was 41.2%.
As to `Cc1ccccc1C(C(=O)NCCSC(F)(F)F)N(C)C` (stereo not drawn), the INHIBITION is reported as 46.1%.
With `CCS(=O)(=O)N1CCc2ccc(NC(=O)Nc3cccc(F)c3)cc21`, the INHIBITION is given as -51.9%.
The result for `Cc1nc(C)n(CC2CCCCN2Cc2ncc(C(C)(C)C)o2)n1` (stereo not drawn) reads -43.5%; that for `CN(C)c1ncnc2c1CCN(CC1CCOCC1)CC2`, -55.1%.
Take `Cc1cccn2cc(C(=O)N3CCCN(CC4CC4)C(C(C)C)C3)nc12` (stereo not drawn): the INHIBITION is on record as -26.5%.
For the compound `Cc1cc(-n2cccn2)ccc1CN1CCC(O)(CN2CCCCC2)C1` (stereo not drawn), the INHIBITION is 62.1%.
On to `C[C@@H]1CN(Cc2cc(C3CCCCC3)no2)CC[C@]1(C)O`, for which the INHIBITION was found to be -6.78%.
The result for `O=C(C1CC1)N1CCCC1C1CCN(Cc2ccccc2)CC1` (stereo not drawn) reads -40.8%; that for `Cc1cnn(CCNCc2ccc(OCc3noc(C)n3)cc2)c1`, -14.8%.
The result for `CN(C)C1CC2(CCN(C(=O)C3(C#N)CC3)CC2)c2ccccc21` (stereo not drawn) reads -28.5%; that for `COc1cc(CNCc2ccnc(N3CCCC3)c2)cc(OC)c1`, 61.5%; that for `CCC1=NC(SCC(=O)c2ccccc2)c2cc(CC)sc2N1` (stereo not drawn), -23.2%.
The result for `O=C(c1cccn1-c1ccc2c(c1)OCCO2)N1CCCC1` reads 9.62%; that for `Cc1ccc2c(c1)C(NCc1nccn1Cc1ccccc1)CCCO2` (stereo not drawn), 35.8%.
`COc1ccc(-c2noc(CN3CCc4cncnc4C3)n2)cc1`: the INHIBITION is listed as 6.71%.
With `COc1ccc(F)c(CN2CCCC3(CCN(C(=O)CSC)C3)C2)c1` (stereo not drawn) the figure was -63.5%.
Regarding `O=C(c1ccc[nH]1)N1C[C@@H]2CC[C@H]1CN(C1Cc3ccccc3C1)C2`, the INHIBITION was -60.5%.
With `Nc1cc2c(nn1)CCN(C(=O)CCC1CCCCC1)C2`, the INHIBITION is -69.7%.
`CC(C)NC(=O)CCN1CCCC1c1cccc2c1OCCO2` (stereo not drawn): the INHIBITION is given as 53.4%.
The result for `c1ccc(CN2CC[C@@H]3O[C@@H](COCCN4CCCC4)CC[C@@H]32)nc1` reads -36%; that for `CCOC(=O)N1CCN(C(=O)c2cc(OCC)c3ccoc3c2)CC1`, -79%; that for `N#CCCn1nc(C(F)(F)F)c2c1CCC2`, -74.2%.
Take `CCC(CNC1CCN(C(C)=O)CC1)Oc1ccccc1Cl` (stereo not drawn): the INHIBITION was 48.8%.
Turning to `CCCNC(=O)C1CCCN(c2ccc3nncn3n2)C1` (stereo not drawn), the INHIBITION is -47.2%.
In the case of `Cc1nc(CNC(=O)Nc2cc(F)ccc2N2CCN(C)CC2)no1`, the INHIBITION is listed as -28.8%.
Take `Cc1ccc(S(=O)(=O)N2C[C@H]3C[C@H](NC(=O)c4cc[nH]n4)[C@H]3C2)cc1`: the INHIBITION is on record as -17.3%.
The result for `CCN(C(C)=O)c1nc(CN2CCCCC2Cn2cncn2)cs1` (stereo not drawn) reads 9.81%; that for `Cc1nc2ccccc2nc1CN1CCCC(Cn2cncn2)C1` (stereo not drawn), -96.3%; that for `COCCN1C[C@@H]2[C@@H](OC)CCN(Cc3ccsc3)[C@@H]2C1`, 66.7%.
As for `Cc1ccccc1-c1noc(CN2CCn3c(nnc3C3CC3)C2)n1`, the INHIBITION is recorded as 51.7%.
The result for `CC(C)OCc1ccc(CNc2cncc(-n3cccn3)n2)cc1` reads -83.1%; that for `Cc1nc(CN2C(=O)C[C@H]3[C@H]2CCN3CC2CCOC2)cs1` (stereo partly drawn), -84.1%.
As for `COc1ccc(-c2ccnc(C3CCNCC3)c2)cc1`, the INHIBITION is 30.9%.
The result for `CN(C)C(=O)[C@@]12CCO[C@@H]1CCN(Cc1ccc3c(c1)OCO3)C2` reads -52.2%.
Consider `O=C1N(c2ccsc2)CCC12CCCN(CC1CC1)C2` (stereo not drawn), for which the INHIBITION amounted to 51.6%.
The result for `COc1cccc(OC)c1-c1ccnc2cc(CC(=O)NC(C)C)nn12` reads -158%; that for `Cc1ccc(CN2CCCC3(COCCN(Cc4c[nH]nn4)C3)C2)s1` (stereo not drawn), 37.3%.
With `CCN1CCn2c(C)cnc2C12CCN(C(=O)C(C)C)CC2` the figure was -51.6%; with `c1ccc(-c2cc(CNCCCN3CCCCC3)c3nnnn3c2)cc1`, 65.4%.
The result for `Cc1ccc(CN2Cc3nccn3CC(Cn3cccn3)C2)s1` (stereo not drawn) reads -26.9%; that for `CCCN(CCC)c1ncc(S(=O)(=O)c2ccccc2)c(N)n1`, -9.26%; that for `Cc1cc(C)nc(N2CCC(OCCN3CCCCC3)C2)n1` (stereo not drawn), 13.3%.
On to `CNC(=O)c1cccc(CNC(C)c2cc(Cl)ccc2OC)c1` (stereo not drawn), for which the INHIBITION is reported as -5.94%.
For the compound `Cc1ccc(CN2CCn3cc(CN4CCN(C)CC4)nc3C2)cc1`, the INHIBITION amounted to -112%.
Turning to `CCCn1cc(CN2CCC(c3[nH]ncc3S(C)(=O)=O)C2)cn1` (stereo not drawn), the INHIBITION was -45.2%.
On to `O=C(c1ccccc1)N1CCN(CC(O)c2ccc(F)cc2)CC1` (stereo not drawn), for which the INHIBITION is listed as -120%.
For `CN(C)CCN(Cc1ccc(Cl)cc1)C(=O)c1ccn(C)c(=O)c1`, the INHIBITION is listed as -73.6%.
The result for `Cc1ccc(CNC(=O)c2ccc(=O)n(C)n2)c(OCC2CC2)c1` reads -124%; that for `CN(Cc1ccncc1)Cc1nccn1Cc1ccccc1`, -37.9%.
The result for `Cc1cnc(CN2CCN(c3nc(C)cs3)C(C)C2)cn1` (stereo not drawn) reads -48.9%; that for `Cc1cccn2cc(CNCc3cccc4c3OCCCO4)nc12`, 53.7%; that for `Cc1nc(CCNC(=O)c2cc(C(C)C)nn2C)sc1C`, -66%.
With `O=c1[nH]c(NC2CCCC2)nc2nccc(-c3cccs3)c12` the figure was 56.6%; with `c1ccc(COC[C@H]2CC[C@H]3[C@H](CCN3Cc3ccccn3)O2)nc1`, -2.2%; with `CN(Cc1cccnc1)C(CO)c1cccc(Br)c1` (stereo not drawn), -135%.
Regarding `C[C@@H]1CN(c2nc(N)nc3c2CCC3)CC[C@@]1(O)C1CCC1`, the INHIBITION is recorded as 68.5%.
Turning to `CN(CCc1ccccn1)Cc1nccn1Cc1ccccc1`, the INHIBITION was 57.9%.
The result for `CCc1nc(CN2CCCC(NCc3cccc(C(N)=O)c3)C2)no1` (stereo not drawn) reads -86.3%; that for `Cc1nc(-c2ccccc2)cc(C2CCNCC2)n1`, 57.8%.
The result for `CC(C)n1nc(CN(C)C)c2c1CN(C(=O)CC1CC1)CC2` reads -91.2%.

(Values after ChEMBL document CHEMBL4513216, “Probing the Open Global Health Chemical Diversity Library for Multistage-Active Starting Points for Next-Generation Antimalarials” (ACS Infect Dis, 2020).)
